# Test results: PubChem BioAssay AID1159580 (chemical genetic matrix, 2015)
# The whole screen tested about 5,500 compounds, of which about 2,000 (36%) were called active. About 18% were inconclusive and are not listed. The list shows a part of the results. A number with no mark means an inactive call. Rule as the data show it: active = normalized growth mostly below about 0.91 (no sharp cut-off); inconclusive = no clear call, values can overlap the other calls; inactive = mostly above about 0.92.
# Experiment: chemical genetic growth profiling, strain panel (AID 1159580);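 also: tested at 20 µM; growth read once vehicle control cultures reached saturation at 30 °C; 1 = growth at the plate median or of vehicle wells; lower values mean less growth of the strain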
# Conditions: growth OD
compound,measurement,setting,value
CC/C(=C(/CC)c1ccc(O)cc1)c1ccc(O)cc1,normalized growth,"S. cerevisiae deletion strains, locus YKL009W, strain mrt4, active compounds read low",0.916
same,normalized growth,"S. cerevisiae deletion strains, locus YKL068W, active compounds read low",1.01
same,normalized growth,"S. cerevisiae deletion strains, locus YKL085W, strain MDH1 (second series), active compounds read low",0.973
same,normalized growth,"S. cerevisiae deletion strains, locus YKL085W, strain MDH1, active compounds read low",0.973
same,normalized growth,"S. cerevisiae deletion strains, locus YKL160W, strain elf1, active compounds read low",0.955
same,normalized growth,"S. cerevisiae deletion strains, locus YKL190W, strain CNB1, active compounds read low",1
same,normalized growth,"S. cerevisiae deletion strains, locus YKR001C, strain vps1, active compounds read low",0.987
same,normalized growth,"S. cerevisiae deletion strains, locus YKR026C, strain gcn3, active compounds read low",1.02
same,normalized growth,"S. cerevisiae deletion strains, locus YKR091W, strain srl3, active compounds read low",1.01
same,normalized growth,"S. cerevisiae deletion strains, locus YLL001W, strain dnm1, active compounds read low",1
same,normalized growth,"S. cerevisiae deletion strains, locus YLL026W, active compounds read low",1
same,normalized growth,"S. cerevisiae deletion strains, locus YLL041C, strain sdh2, active compounds read low",1.02
same,normalized growth,"S. cerevisiae deletion strains, locus YLR027C, strain aat2, active compounds read low",1.01
same,normalized growth,"S. cerevisiae deletion strains, locus YLR039C, strain RIC1, active compounds read low",0.481 (active)
same,normalized growth,"S. cerevisiae deletion strains, locus YLR058C, strain SHM2, active compounds read low",0.943
same,normalized growth,"S. cerevisiae deletion strains, locus YLR102C, strain apc9, active compounds read low",1.01
same,normalized growth,"S. cerevisiae deletion strains, locus YLR113W, strain HOG1, active compounds read low",0.963
same,normalized growth,"S. cerevisiae deletion strains, locus YLR221C, strain rsa3, active compounds read low",0.956
same,normalized growth,"S. cerevisiae deletion strains, locus YLR258W, strain gsy2, active compounds read low",0.963
same,normalized growth,"S. cerevisiae deletion strains, locus YLR262C, strain YPT6 (second series), active compounds read low",0.485 (active)
same,normalized growth,"S. cerevisiae deletion strains, locus YLR262C, strain YPT6, active compounds read low",0.439 (active)
same,normalized growth,"S. cerevisiae deletion strains, locus YLR268W, strain sec22, active compounds read low",0.945
same,normalized growth,"S. cerevisiae deletion strains, locus YLR320W, strain mms22, active compounds read low",0.84 (active)
same,normalized growth,"S. cerevisiae deletion strains, locus YLR330W, strain CHS5, active compounds read low",0.981
same,normalized growth,"S. cerevisiae deletion strains, locus YLR342W, strain FKS1 (second series), active compounds read low",0.89
same,normalized growth,"S. cerevisiae deletion strains, locus YLR342W, strain FKS1, active compounds read low",1.01
same,normalized growth,"S. cerevisiae deletion strains, locus YLR357W, strain rsc2, active compounds read low",1.14
same,normalized growth,"S. cerevisiae deletion strains, locus YLR370C, strain arc18, active compounds read low",1.01
same,normalized growth,"S. cerevisiae deletion strains, locus YLR371W, strain rom2, active compounds read low",1.02
same,normalized growth,"S. cerevisiae deletion strains, locus YLR384C, strain iki3, active compounds read low",1.02
same,normalized growth,"S. cerevisiae deletion strains, locus YLR418C, strain cdc73, active compounds read low",0.956
same,normalized growth,"S. cerevisiae deletion strains, locus YML016C, strain PPZ1, active compounds read low",1.01
same,normalized growth,"S. cerevisiae deletion strains, locus YML032C, strain rad52, active compounds read low",0.914
same,normalized growth,"S. cerevisiae deletion strains, locus YML120C, strain ndi1, active compounds read low",1.01
same,normalized growth,"S. cerevisiae deletion strains, locus YML124C, strain tub3, active compounds read low",1.01
same,normalized growth,"S. cerevisiae deletion strains, locus YMR058W, strain fet3, active compounds read low",0.974
same,normalized growth,"S. cerevisiae deletion strains, locus YMR078C, strain ctf18, active compounds read low",1
same,normalized growth,"S. cerevisiae deletion strains, locus YMR125W, strain sto1, active compounds read low",1.09
same,normalized growth,"S. cerevisiae deletion strains, locus YMR129W, active compounds read low",1.02
same,normalized growth,"S. cerevisiae deletion strains, locus YMR205C, strain PFK2, active compounds read low",0.943
same,normalized growth,"S. cerevisiae deletion strains, locus YMR223W, strain ubp8, active compounds read low",0.942
same,normalized growth,"S. cerevisiae deletion strains, locus YMR231W, strain pep5, active compounds read low",1.03
same,normalized growth,"S. cerevisiae deletion strains, locus YMR307W, strain GAS1, active compounds read low",0.569 (active)
same,normalized growth,"S. cerevisiae deletion strains, locus YNL067W, strain RPL9B, active compounds read low",0.933
same,normalized growth,"S. cerevisiae deletion strains, locus YNL071W, strain lat1, active compounds read low",0.913 (active)
same,normalized growth,"S. cerevisiae deletion strains, locus YNL153C, strain GIM3, active compounds read low",0.918
same,normalized growth,"S. cerevisiae deletion strains, locus YNL183C, strain NPR1, active compounds read low",0.921
same,normalized growth,"S. cerevisiae deletion strains, locus YNL209W, strain ssb2, active compounds read low",0.981
same,normalized growth,"S. cerevisiae deletion strains, locus YNL233W, strain BNI4, active compounds read low",0.896
same,normalized growth,"S. cerevisiae deletion strains, locus YNL248C, strain rpa49, active compounds read low",1.02
same,normalized growth,"S. cerevisiae deletion strains, locus YNL250W, strain rad50, active compounds read low",1
same,normalized growth,"S. cerevisiae deletion strains, locus YNL271C, strain bni1, active compounds read low",1
same,normalized growth,"S. cerevisiae deletion strains, locus YNL298W, strain CLA4, active compounds read low",0.914
same,normalized growth,"S. cerevisiae deletion strains, locus YNL307C, strain MCK1, active compounds read low",0.995
same,normalized growth,"S. cerevisiae deletion strains, locus YNL322C, strain KRE1 (second series), active compounds read low",1.03
same,normalized growth,"S. cerevisiae deletion strains, locus YNL322C, strain KRE1, active compounds read low",0.992
same,normalized growth,"S. cerevisiae deletion strains, locus YNR049C, strain mso1, active compounds read low",1.01
same,normalized growth,"S. cerevisiae deletion strains, locus YNR052C, strain pop2, active compounds read low",0.99
same,normalized growth,"S. cerevisiae deletion strains, locus YOL006C, strain TOP1, active compounds read low",0.73
same,normalized growth,"S. cerevisiae deletion strains, locus YOL012C, strain htz1",1.4
same,normalized growth,"S. cerevisiae deletion strains, locus YOL147C, strain pex11, active compounds read low",1.02
same,normalized growth,"S. cerevisiae deletion strains, locus YOR001W, strain rrp6, active compounds read low",0.997
same,normalized growth,"S. cerevisiae deletion strains, locus YOR061W, strain CKA2, active compounds read low",0.976
same,normalized growth,"S. cerevisiae deletion strains, locus YOR069W, strain VPS5, active compounds read low",1
same,normalized growth,"S. cerevisiae deletion strains, locus YOR070C, strain gyp1, active compounds read low",0.945
same,normalized growth,"S. cerevisiae deletion strains, locus YOR080W, strain dia2, active compounds read low",1.02
same,normalized growth,"S. cerevisiae deletion strains, locus YOR083W, strain WHI5, active compounds read low",0.948
same,normalized growth,"S. cerevisiae deletion strains, locus YOR106W, strain vam3, active compounds read low",0.951
same,normalized growth,"S. cerevisiae deletion strains, locus YOR136W, strain idh2, active compounds read low",1.01
same,normalized growth,"S. cerevisiae deletion strains, locus YOR144C, strain elg1, active compounds read low",1.01
same,normalized growth,"S. cerevisiae deletion strains, locus YOR184W, strain ser1, active compounds read low",0.812 (active)
same,normalized growth,"S. cerevisiae deletion strains, locus YOR231W, strain MKK1, active compounds read low",0.976
same,normalized growth,"S. cerevisiae deletion strains, locus YOR265W, strain rbl2, active compounds read low",0.999
same,normalized growth,"S. cerevisiae deletion strains, locus YOR270C, strain vph1, active compounds read low",0.728 (active)
same,normalized growth,"S. cerevisiae deletion strains, locus YOR290C, strain snf2, active compounds read low",0.961
same,normalized growth,"S. cerevisiae deletion strains, locus YOR316C, strain cot1, active compounds read low",1
same,normalized growth,"S. cerevisiae deletion strains, locus YPL051W, strain arl3, active compounds read low",0.919
same,normalized growth,"S. cerevisiae deletion strains, locus YPL055C, strain LGE1, active compounds read low",0.811
same,normalized growth,"S. cerevisiae deletion strains, locus YPL078C, strain atp4, active compounds read low",0.953
same,normalized growth,"S. cerevisiae deletion strains, locus YPL106C, strain sse1, active compounds read low",1.12
same,normalized growth,"S. cerevisiae deletion strains, locus YPL240C, strain hsp82, active compounds read low",1.01
same,normalized growth,"S. cerevisiae deletion strains, locus YPL256C, strain CLN2, active compounds read low",0.977
same,normalized growth,"S. cerevisiae deletion strains, locus YPR119W, strain clb2, active compounds read low",1
same,normalized growth,"S. cerevisiae deletion strains, locus YPR141C, strain kar3, active compounds read low",1.03
same,normalized growth,"S. cerevisiae deletion strains, locus YPR163C, strain tif3, active compounds read low",1.02
same,normalized growth,"S. cerevisiae deletion strains, locus YPR167C, strain met16, active compounds read low",1
same,normalized growth,"S. cerevisiae deletion strains, strain wtn01, active compounds read low",0.971
same,normalized growth,"S. cerevisiae strains, strain wild type, active compounds read low",0.948
